Screens deposited in PubChem by National Center for Advancing Translational Sciences (NCATS).
Hits are enriched below; roughly 7.3% of the tested compounds scored in any of these assays.
VACV Venus inh: inhibitors of vaccinia virus (Venus reporter). Vaccinia virus Venus reporter expression, fluorescence. Potency, µM (doses to about 36.5 µM), for the others: at the highest dose activity change, negative = inhibition, most hits filed as inhibitors. actives 0.46% (n = 330,000). AID 720580; calls by dose curve; tested in A549 cells; note: potency is the fitted concentration of half-maximal effect; nearly all actives have a fitted effect of over 30% in size
HCV inhibitor: inhibitors of hepatitis C virus infection; Huh7.5.1 HCVcc-Cre infection, luciferase reporter, 44 h; Potency, µM (top dose mostly 41.8 µM), without a hit: at the top dose activity change, negative = inhibition, hits mostly inhibitors; actives 3.4% (n = 340,000); AID 651820; active = well fitted inhibition curve with a large enough effect; inconclusive = small, poorly fitted or top-dose-only effect, or another doubt; inactive = no such curve, though single readings can be large or run the other way; note: potency is the fitted concentration of half-maximal effect
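1,000 cells/well; 4 h culture; + compound; + HCVcc-Cre (~0.5 moi); 44 h; luciferase substrate, RT 15 min; read 15 sec.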
FMDV antiviral: antivirals against foot and mouth disease virus. Potency, µM (highest dose often 57.9 µM), for inactives: at the top dose activity change, negative = inhibition, most hits filed as inhibitors. FMDV antiviral cell-based qHTS. actives 1.2% (n = 410,000); calls by dose curve; tested in HEK293T cells; note: read-out not given here; potency is the fitted concentration of half-maximal effect; nearly all actives have a fitted effect of over 45% in size
VACV mCherry inh: inhibitors of vaccinia virus infection (mCherry reporter signal); AID 720579; Vaccinia virus mCherry reporter infection, fluorescence; Potency, µM (titrated, usually from 36.5 µM), inactives show at the top dose activity change, negative = inhibition, hits mostly inhibitors; actives 0.63% (n = 310,000); calls by dose curve; tested in A549 cells; note: potency is the fitted concentration of half-maximal effect; nearly all actives have a fitted effect of over 35% in size
HCMV antiviral: inhibitors of human cytomegalovirus; HFF cells, HCMV-luciferase reporter, 72 h; hits give low values; activity change, negative = inhibition, % at 57.5 µM; actives 4.5% (n = 410,000); in the data active = activity change below about -60%; inconclusive = no clear call, values can overlap the other calls; inactive = above about -39%
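Two compound doses tested in HFFs infected with HCMV-luciferase, MOI 1 PFU/cell, 72 h at 37C. Lysate luminescence read with OneGlo; data normalized against buffer-only and 10uM Salinomycin inhibitor controls.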
The depositor's hits bear a star; [ ] = dose if it differs, or a comment. % is set by controls: 0 for no effect and ±100 for the full control effect.

Screening Cc1coc2c(C)c3oc(=O)c(CC(=O)NCCc4ccc(Cl)cc4)c(C)c3cc12 returned VACV Venus inh 4%, FMDV antiviral -12%, VACV mCherry inh -9% and HCMV antiviral 1.
CN1NC(=O)c2ccccc2NC1=S was read as HCMV antiviral -61*.
COc1ccccc1CNC(=O)c1ccc2nc(N3CCOCC3)sc2c1 was read as VACV Venus inh -13%, HCV inhibitor inconclusive, FMDV antiviral 10%, VACV mCherry inh -5% and HCMV antiviral -27.
Screening Cc1cccc(OCCCC(=O)N2CCCc3ccccc32)c1C returned HCV inhibitor 10µM*, FMDV antiviral -10% and HCMV antiviral inconclusive.
Screening COc1cc(/C=N/N(c2ccccc2)c2ccccc2)ccc1O returned VACV Venus inh inconclusive, HCV inhibitor inconclusive, FMDV antiviral -24%, VACV mCherry inh inconclusive and HCMV antiviral 64.
O=C(O)COc1ccccc1C=NNC(=O)c1ccccc1NS(=O)(=O)c1cccs1 was read as VACV Venus inh -4%, HCV inhibitor 7%, FMDV antiviral 1%, VACV mCherry inh inactive and HCMV antiviral -17.
O=C(NCc1ccco1)c1ccc(Cn2c(=O)c3sccc3n(Cc3cccc(F)c3)c2=O)cc1 was read as VACV Venus inh -6%, HCV inhibitor inconclusive, FMDV antiviral -15%, VACV mCherry inh 11% and HCMV antiviral -61*.
COc1ccc(-n2nc(C(=O)NCCc3cccc(C)c3)c3c4ccccc4n(C)c3c2=O)cc1Cl was read as VACV Venus inh -9%, FMDV antiviral -24%, VACV mCherry inh -14% and HCMV antiviral 6.
For Cc1cc(N2CCN(c3cccc(C(F)(F)F)c3)CC2)n2nc(-c3ccccc3C)nc2n1 the results were VACV Venus inh 20%, FMDV antiviral 0%, VACV mCherry inh -10% and HCMV antiviral 11.
CCn1c(C)cc(C(=O)COC(=O)c2ccccc2[N+](=O)[O-])c1C was read as VACV Venus inh -10%, HCV inhibitor -27%, FMDV antiviral 5.6µM* and VACV mCherry inh -29%.
`CCCn1c2c(c(O)c(C(=O)NC)c1=O)CCCC2` gave VACV Venus inh -4%, HCV inhibitor inconclusive, FMDV antiviral -13% and HCMV antiviral -33.
`Cc1ccccc1CCNC(=O)c1ccc2c(c1)c(C)c(C)n2Cc1ccccc1` gave VACV Venus inh -10%, FMDV antiviral 0%, VACV mCherry inh -18% and HCMV antiviral 0.
For Cc1ccccc1-c1nc(SCC(=O)NCc2ccc(F)cc2)c2c(=O)n(C)c(=O)n(C)c2n1 the results were VACV Venus inh -12%, FMDV antiviral -11%, VACV mCherry inh -9% and HCMV antiviral -6.
For CCn1c(C)c(C)c2cc(C(=O)NCCc3ccco3)ccc21 the results were HCV inhibitor 16µM*, FMDV antiviral 32% and HCMV antiviral 22.
CN(C)S(=O)(=O)c1cc(NC(=O)CSc2ncc(C(F)(F)F)cc2Cl)ccc1Cl was read as VACV Venus inh -11%, HCV inhibitor inconclusive, FMDV antiviral 28µM*, VACV mCherry inh -23% and HCMV antiviral inconclusive.
`CCc1ccc(NC(=O)C2CCC(CNS(=O)(=O)c3ccc4c(c3)CC(C)N4C(C)=O)CC2)cc1` (configuration not stated) gave VACV Venus inh -12%[7.34 µM], FMDV antiviral 18µM*, VACV mCherry inh -9%[7.34 µM] and HCMV antiviral 29.
For CCC(=O)Nc1ccc(Nc2nc(C)c([N+](=O)[O-])c(Nc3ccc(NC(=O)CC)cc3)n2)cc1 the results were VACV Venus inh -21%, HCV inhibitor 10µM*, FMDV antiviral inconclusive, VACV mCherry inh -17% and HCMV antiviral -17.
For COc1cc(/C=N/NC(=S)Nc2cccc(C(=O)O)c2)cc(OC)c1OC the results were VACV Venus inh -10%, HCV inhibitor 8%, FMDV antiviral -12%, VACV mCherry inh -10% and HCMV antiviral 26.
O=C(N/N=C/c1ccc(-c2ccc([N+](=O)[O-])cc2)o1)C(O)c1ccccc1 (configuration not stated) was read as VACV Venus inh -6%, HCV inhibitor inconclusive, FMDV antiviral -6%, VACV mCherry inh inconclusive and HCMV antiviral -26.
